Laboratory results published in the supplement of paper PMC6555819.

Legend:
Test in all cases: PBM binding z-score (relative to random genomic background probes); higher = stronger binding; sequences stand for … in GC…GCGATTGACAGCGTAGAATGAAGG
[1] = tested on: RARb homodimer (NR concentration 270 nM)
In short: (§1)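 Random background probes are the reference for binding z-scores. These scores derive from regression-normalized fluorescence on custom Agilent 4×180K protein-binding microarrays incubated 1 h with ligand-free nuclear receptor dimers. Binding was detected with antibodies against each partner (one per run).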

[2] = tested on: RARg:RXRa (NR concentration 270 nM, RXRa partner concentration 90 nM)
In short: as §1

[3] = tested on: RARg homodimer (NR concentration 270 nM)
In short: as §1

[4] = tested on: RXRa DBDmut IVT, anti-RXR (DBD mutation: RXRa K156A/R161A, NR concentration 90 nM)
In short: as §1

[5] = tested on: RXRa homodimer (NR concentration 180 nM)
In short: as §1

[6] = tested on: THRa:RXRa (NR concentration 90 nM, RXRa partner concentration 90 nM)
In short: as §1

[7] = tested on: THRa homodimer (NR concentration 90 nM)
In short: as §1

[8] = tested on: VDR homodimer (NR concentration 270 nM)
In short: as §1

Sequence | PBM binding z-score [1] | PBM binding z-score [2] | PBM binding z-score [3] | PBM binding z-score [4] | PBM binding z-score [5] | PBM binding z-score [6] | PBM binding z-score [7] | PBM binding z-score [8]
AGAACGAGGGCACGCTGAGTTAATAGCAGAGTAG | 0.988 | 2.08 | 2.41 | 1.8 | 1.44 | 2.05 | 0.0156 | 1.08
CGTCCAAGGTCAAGGTCAGGGAAAGAGACTCGAA | 5.45 | 7.09 | 7.87 | 3.81 | 7.17 | 4.53 | 3.82 | 3.37
GGAACGAGGGCATTCGAATTGATAGCATGGCGAT | 0.601 | 1.21 | 1.55 | 3.14 | 0.908 | 0.827 | -0.231 | 1.99
CTCGAAAGGTCGGTTTAGGTGAGTATACGGATAA | 1.77 | 2.33 | 2.31 | 1.26 | 1.8 | 4.51 | 0.786 | 1.04
CCTGATAGGTCATGGTCAGCTAATCTACAGTATG | 3.69 | 5.08 | 5.2 | 1.57 | 5.33 | 2.46 | 0.212 | 0.195
CATACAGGTTCAGCTAGGCCAGAGTAGGGACGGC | 0.871 | 1.01 | 1.03 | 2.89 | 1.41 | 1.05 | 0.0311 | 2.65
CCGACTGGGGCAAGCTTACCATAACGCACAGCCA | -0.00597 | 0.179 | 0.523 | 0.00515 | -0.0329 | -0.39 | -0.624 | -0.428
ACTTACGGGTCAGCGAGGTTATAGCACGCGTATA | 3.53 | 4.79 | 4.61 | 1.45 | 4.69 | 3.83 | 1.06 | 2.44
CCTAGTTGGTGAGGAGGTCACACACCGGATATGA | 3.83 | 4.09 | 3.23 | 0.474 | 3.91 | 3.34 | 2.03 | 2.53
ACTAGTTGGTCAGCTCAGGTCACACACAATTCGG | 3.56 | 2.3 | 2.88 | 0.763 | 1.93 | 4.66 | 4.32 | 1.46
CCTTACGGGTCACGAGGTTACAGCACGACGAGCG | 4.03 | 6.15 | 5.42 | 1.87 | 7.09 | 4.16 | 1.69 | 1.89
ACAGACAGGTGACTGAAGGTAACTCAGCTGGACG | 0.000361 | 0.5 | 0.509 | -0.793 | 0.654 | 1.94 | -0.751 | -0.657
CCTAGTTGGTCAGGAGGTCACACAACGGATATGA | 4.4 | 5.09 | 4.4 | 0.815 | 4.82 | 3.56 | 2.25 | 2.5
GGAACGAGGGTAAGTTGATAGCAGAGTTTGATGG | 0.494 | 0.154 | 0.437 | 0.818 | 0.178 | 0.12 | -0.196 | 0.755
TCTATTAGTTGAATAGGGCAACCGAAACAGCGGA | 0.977 | 0.99 | 0.765 | 0.685 | 0.759 | 0.247 | -0.423 | -0.139
TAGCCTAGGTCTTGGGCCAGTATACCACGCGAAC | 0.192 | -0.191 | -0.198 | -0.835 | -0.0837 | 0.0232 | 0.0319 | -0.506
CAAACTAGATCACAGAGGTCAAAGTCCGTGCGTA | 4.34 | 4.96 | 4.25 | 2.41 | 5.63 | 3.64 | 1.29 | 5.11
CAAACTAGGTCACCGGAATGTCAAAGTCCGCATG | 4.04 | 5.43 | 5.46 | 1.81 | 3.7 | 3.71 | 2.04 | 0.883
GCTATGAGTTGAAAGGGCAACCGAATGATTCTCG | 2.14 | 2.06 | 1.7 | 1.93 | 2.78 | 1.17 | -0.184 | 0.754

Sequence | PBM binding z-score [1] | PBM binding z-score [2] | PBM binding z-score [3] | PBM binding z-score [4] | PBM binding z-score [5] | PBM binding z-score [6] | PBM binding z-score [7] | PBM binding z-score [8]
CATACAGGGTCAGCTAAGCCAGAGTAGGGACGGC | 2.87 | 4.23 | 4.37 | 1.77 | 4.2 | 3 | 0.863 | 1.04
CGTCCAAGGTCAGGAGGTCAGTGAAAGCGACGTG | 5.53 | 7.05 | 7.08 | 2.75 | 6.98 | 4.05 | 2.68 | 2.82
TAGCCTAGGCCATGCGGGCCAGTATAGTGTCGGC | -0.484 | -0.409 | -0.0767 | -1.68 | -0.471 | -0.614 | -1.02 | -1.02
AATACAGGGTCACTAGGCTAGAGTAGGTACGAAT | 3.33 | 4.95 | 5.26 | 2.71 | 5.52 | 3.35 | 1.23 | 2.2
CGTCAAAGTTCAAGGTAACGTATCAGAAAGCAGC | 3.97 | 5.22 | 6.45 | 4.52 | 4.44 | 3.06 | 1.44 | 3.38
TCGAGTAGGTCACCAATGGGGCATTCAGCTTTCT | 3.59 | 5.11 | 4.61 | 0.972 | 3.44 | 2.42 | -0.0324 | 0.0095
ACTAGCGGGCCAAGTTTGGGTCACTCAAACAAAG | 2.11 | 2.14 | 1.65 | -0.0414 | 1.01 | 2.43 | 0.811 | 0.0653
CAAACTGGGTCACAGAGGTCAAAGTCCGTGCGTA | 5.5 | 7.14 | 7.26 | 3.26 | 7.99 | 4.4 | 2.19 | 5.91
TGAAGGAGGTTATAAGATCAGGGAACGTTGCAAA | 0.457 | 1.11 | 0.942 | -0.654 | 1.56 | 0.689 | 0.0287 | 0.219
TATACAGGGTCGAAGGCCAGAGTACGAATGTCGA | 1.26 | 1.87 | 1.72 | 0.491 | 2.32 | 1.16 | -0.382 | 1.23
ATATGTAGGTTACATCCGGGTCATGCAGGCTATG | 2.93 | 3.76 | 2.25 | 0.707 | 3.4 | 4 | 2.29 | 1.76
CGTCCAAGGTCAATGCTAGGTCCGTGAAAGCATT | 3.83 | 5.71 | 5.7 | 3.67 | 4.55 | 3.82 | 2.12 | 2.96
CGAACTAGGTCATCCGGGACAGTGAATACATTGA | 2.87 | 3.87 | 4.59 | 2.41 | 2.75 | 3.58 | 1.84 | 1.96
AATACAGGGTCATCGTAGGCCAGACTACGCACAG | 2.36 | 5.54 | 5.13 | 3.61 | 6.23 | 4.74 | 1.68 | 2.65
ACTAGCCGGCCAAGTTTGGGTCACTCAAACAAAG | 2.27 | 1.35 | 1.48 | -0.475 | 0.851 | 2.15 | 1.23 | 0.121
CGTCAACGTTCAAGGTAACGTAACAGAAAGCAGC | 0.184 | 0.115 | 0.672 | 0.181 | 0.245 | 1.48 | 0.849 | -0.423
AGAACGAGGGCAATCAGTTGATAGCACGGGTGGC | 1.08 | 1.25 | 1.74 | 1.89 | 0.909 | 1.04 | 0.0484 | 1.61
CCTAGTTGGTCAGGAGGTCTCACACCGGATATGA | 1.11 | 0.617 | 0.718 | -0.451 | 0.298 | 0.191 | 0.505 | 0.261
TCTCGGAGGCCACGAAGGTCAGAGCTTTCCAGAG | 3.74 | 3.08 | 3.36 | 0.442 | 1.88 | 2.12 | -0.105 | 0.706

Sequence | PBM binding z-score [1] | PBM binding z-score [2] | PBM binding z-score [3] | PBM binding z-score [4] | PBM binding z-score [5] | PBM binding z-score [6] | PBM binding z-score [7] | PBM binding z-score [8]
AATACAGGGTCATCGTAGGCCAGAGCACGCACAG | 3.55 | 5.92 | 5.24 | 3.61 | 6.36 | 4.52 | 1.4 | 3.18
TCATATAGGTAAACAGGCGAAAGTCCGTAAGTTA | 0.187 | 0.299 | -0.00353 | 1.36 | 0.859 | 0.323 | -0.0757 | 0.216
ACTAGTTGGTCAGCTGAGGTCGCACACAATTCGG | 2.35 | 1.52 | 1.76 | 0.828 | 1.46 | 4.25 | 2.58 | 1.32
AATACAGGGTCATCGTAGGCCAAAGTACGCACAG | 3.71 | 5.86 | 5.3 | 3.63 | 6.87 | 4.53 | 1.34 | 3.98
TCTTGTAGAACAAAGGTTAAGAAAGCCGAAGCCT | 1.45 | 1.55 | 0.851 | 0.724 | 2.32 | 1.05 | -0.79 | -0.438
AATACCGGGTCACTAGGCCAGAGTAGGTACGAAT | 2.74 | 4.17 | 3.95 | 1.2 | 4.15 | 3.08 | 0.928 | 1.22
TCAGACCGGTGAAGGTAACTCAGGTACGCAGTCG | 0.271 | 0.022 | -0.104 | 0.832 | 0.506 | 1.29 | -0.0547 | 0.152
ATCGAAAGGTTGAAGGTGAGTATACCCACCCGAA | 0.919 | 1.45 | 1.24 | -0.0221 | 2.38 | 0.997 | -0.184 | 0.162
CGAACGAGGGCATGAGTTGATAGCTAATGCCGAT | 0.599 | 1.51 | 1.52 | 2.15 | 0.984 | 1.25 | -0.207 | 1.67
GTACCAAGGTGAACAGGTCGTTGATGAGTAGGCG | 1.76 | 1.95 | 1.02 | -0.221 | 1.67 | 2.22 | 0.534 | 0.0817
ATCTCTAGGTAACCAATTTCAGTGAATGCCGAAC | 0.515 | 0.324 | 0.586 | 0.556 | 0.198 | 0.887 | 0.984 | 0.312
TGTCAAAGTTCAAAGGTAACCTAAGTATCCACAC | 3.92 | 6.15 | 5.71 | 4.52 | 7.11 | 3.64 | 0.627 | 3.92
TCTTGTAGATCAACAGGAGCTTAAGAAAGATCGA | -1.46 | 0.118 | -0.187 | -0.0794 | -0.154 | -0.552 | -1.65 | -0.768
TCATATAGGTAATGGTGAAAGTCGAACGATATGA | -0.191 | 0.377 | 0.547 | 0.843 | 0.587 | -0.0618 | -0.634 | -0.582
CGAACTAGGTCATTGACAGGACAGTGCATAGTAA | 2.87 | 4.65 | 4.3 | 2.22 | 2.43 | 2.85 | 0.816 | 1.86
CAACCTAGGTCACAGAGGTCAAAGTCCGTGCGTA | 5.82 | 7.61 | 7.92 | 3.68 | 8.52 | 4.55 | 3.1 | 7.57
GGAACGCGGGCATTCGAGTTGATAGCATGGCGAT | -0.894 | -0.144 | -0.0858 | 0.211 | -0.381 | 0.468 | -1.25 | 0.00818
GAAACGAGGGCAAAGTTGATAGCATCTGTCGACG | 1.33 | 2.11 | 1.58 | 2.66 | 2.3 | 1.57 | -0.284 | 1.13
AGTCAAATTTCAGGACGAGGTAACGTAAAGCACG | 0.179 | 0.276 | 0.438 | -0.237 | 0.24 | 2.29 | 1.82 | 0.197
